M1 PAM: human CHRM1 positive allosteric modulation | P11229 | hit rate 0.088% among 360,000 | AID 588819 | activation, % at 3 µM | CHO-K1 hM1, Fluo-8 calcium fluorescence, ACh EC20; 0% = ACh EC20, 100% = maximal ACh; in the data active = activation above about 19%, passing the limit was not always enough
Target sequence (P11229 whole entry, looked up): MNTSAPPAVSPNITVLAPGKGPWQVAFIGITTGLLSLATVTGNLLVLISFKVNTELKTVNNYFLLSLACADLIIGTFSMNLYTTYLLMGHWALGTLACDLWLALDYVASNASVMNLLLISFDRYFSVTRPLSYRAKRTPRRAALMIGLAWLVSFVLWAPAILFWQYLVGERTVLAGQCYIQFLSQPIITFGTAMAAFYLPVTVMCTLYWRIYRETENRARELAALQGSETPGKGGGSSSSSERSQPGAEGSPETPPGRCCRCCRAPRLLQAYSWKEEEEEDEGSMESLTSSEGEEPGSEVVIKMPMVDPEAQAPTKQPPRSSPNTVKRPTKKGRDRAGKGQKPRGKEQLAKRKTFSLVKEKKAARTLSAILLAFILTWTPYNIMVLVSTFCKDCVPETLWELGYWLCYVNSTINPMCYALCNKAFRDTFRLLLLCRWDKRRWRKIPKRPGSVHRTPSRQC
CHRM1 antagonist: human CHRM1 antagonism; P11229; CHO-K1 hM1, Fluo-8 calcium fluorescence, ACh EC80 antagonist; inhibition, % at 3 µM; hit rate 1.3% among 360,000; AID 588852;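 active = percent inhibition above its own plate's cutoff, namely the mean of that plate's compound wells plus 3 SD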;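 note: peak over basal fluorescence ratio during 140 s after agonist addition; 0% = ACh EC80 plus DMSO and 100% = DMSO alone without agonist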
CHO-K1 Ca antag: M1 antagonist counterscreen hit in parental CHO-K1 cells. ATP-induced calcium, Fluo-8 fluorescence. inhibition, % at 3 µM. hit rate 0.6% among 360,000. AID 602250;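 active = inhibition above a per-plate cutoff, the plate's mean sample inhibition plus 3 SD, cut at about 24% in these data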;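 note: 0% = DMSO plus EC80 ATP and 100% = DMSO alone without ATP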
M1 ag parental: nonselective activator or artifact in parental CHO-K1 cells; AID 602248; hit rate 0.48% among 360,000; activation, % at 3 µM; Fluo-8 calcium fluorescence; scaled to maximal ATP response, vehicle zero; in the data active = activation above about 15%;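 note: untransfected CHO-K1 host cells lacking M1 receptor as counterscreen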
M1 ag: activates human CHRM1 receptor; CHO-K1 hM1, Fluo-8 calcium fluorescence, agonist mode; 0% DMSO, 100% acetylcholine EC100; P11229; hit rate 0.33% among 360,000; AID 588814; activation, % at 3 µM;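 active = activation above the run's mean compound activation plus 3 SD, cut at about 16% in these data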;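 note: peak over basal fluorescence ratio within a 140 s kinetic read after compound addition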
M1 PAM parental: nonselective activator or artifact in parental CHO-K1 calcium assay; ATP EC20, Fluo-8 calcium fluorescence; 0% at ATP EC20, 100% at ATP max; activation, % at 3 µM; hit rate 0.02% among 360,000;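 active = activation above the run cutoff, the mean activation of all test compounds plus 3 SD, cut at about 40% in these data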;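 note: peak over basal fluorescence ratio in a 140 s read after ATP addition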
* marks the source's active call; other numbers are inactive results; . = no result shown. Most compounds without a hit are left out; they make up all but 2.3% or so of the library.

SMILES	M1 PAM	CHRM1 antagonist	CHO-K1 Ca antag	M1 ag parental	M1 ag	M1 PAM parental
C=CC[n+]1c(/C=C2\C=Cc3cc(C)ccc3N2CC)ccc2ccccc21	-14	54*	38*	16*	3	-7
O=C(NCCN1CCN(c2cccc(Cl)c2)CC1)Nc1ccccc1	-7	7	-14	8	-3	7
CSc1nc(SCCN(C)C)c2c3c(sc2n1)COC(C)(C)C3	-25	11	-15	0	51*	10
COc1cccc(-c2c(C(=O)N/N=C/c3cccs3)nnn2-c2nonc2N)c1	8	-9	-19	32*	44*	19
CCC1CCCCN1CCCNC(=O)CC1Oc2ccccc2NC1=O (configuration not stated)	-9	17	3	0	-13	0
Oc1ccccc1Oc1ncc(Br)c(N2CCOCC2)n1	-23	84*	0	1	-6	18
COc1ccc(F)c(CN(C)CC2CCCN(CCc3ccc(F)cc3)C2)c1 (configuration not stated)	-25	33*	2	1	-8	11
COc1ccc([C@H]2CC(=O)C[C@@H](CCn3nnc4ccccc43)O2)cc1	.	.	-9	0	.	16
O=C(CC(=O)c1ccccc1)c1ccccc1	4	2	-4	0	-2	18
CC1(c2ccc([N+](=O)[O-])cc2)NC(=O)N(CC(=O)Nc2cccnc2Cl)C1=O (configuration not stated)	9	-6	-7	9	22*	15
CC(=O)c1c(C)[nH]c(C(=O)OCC(=O)Nc2cccc(S(=O)(=O)N(C)C)c2)c1C	9	-11	-7	0	-4	1
N=c1c2c(ncn1CCN1CCOCC1)Oc1cc(O)ccc1C2c1ccccc1 (configuration not stated)	-10	30*	2	9	1	6
COc1ccc(C2=NN(C(=O)CCC(=O)O)C(c3ccccc3)C2)cc1 (configuration not stated)	4	-5	-8	0	-3	9
O=C(NCc1ccccn1)C1CCCN(S(=O)(=O)c2cc(Cl)ccc2Cl)C1 (configuration not stated)	8	-5	-5	0	-3	5
Cn1c(N)c(-c2ccccc2)c2ccc([N+](=O)[O-])cc2c1=O	-24	42*	-5	16*	62*	-6
Cc1cc(Cl)ccc1NC(=S)NCCCO	6	-12	-5	0	-4	13
Cc1ccc(C(=O)NNC(=S)NC(=O)c2ccco2)cc1	-4	0	2	21*	30*	-9
Cc1ccc(C2=NS(=O)(=O)N(C)C(C(=O)Nc3ccc(F)cc3F)=C2)cc1	-24	34*	9	10	2	-6
O=C1c2ccccc2NC(c2ccc([N+](=O)[O-])cc2)N1O (configuration not stated)	5	-7	-3	1	-12	19
Cc1ccccc1C(=O)NNC(=S)NC(=O)c1ccccc1	-18	13	5	55*	63*	-13
O=P(c1ccccc1)(c1ccccc1)c1ccccc1C(Br)Br	22	-11	-9	-1	-2	8
Oc1ccc(C23CCCC2C2(CCCC2)c2ccc(O)cc2O3)c(O)c1 (configuration not stated)	-19	38*	7	24*	40*	1
CC(=O)Nc1ccc(NC(=O)CN(C)CC(=O)Nc2ccccc2Br)cc1	-14	38*	11	5	-4	-19
COc1cc2cc(CCO)oc(=O)c2cc1OC	10	-5	-11	0	-3	8
CC1CCN(CCCCOc2ccccc2Br)CC1	-12	10	-6	1	-10	20
SMILES	M1 PAM	CHRM1 antagonist	CHO-K1 Ca antag	M1 ag parental	M1 ag	M1 PAM parental
O=C1C[C@@H](c2ccc(O)cc2)Oc2cc(O)cc(O)c21	5	-10	-18	2	3	3
O=C(N/N=C/c1cccc2ccccc12)c1cccnc1	10	-13	-4	2	-2	15
COc1ccc(/C=C2\Oc3cc(OCC(=O)N4CCC[C@H]4CO)ccc3C2=O)c(OC)c1	5	-14	8	1	-4	-14
Cc1ccc(CC(=O)N(C)CC(=O)Nc2ccc(N3CCOCC3)cc2)cc1C	-1	4	25*	0	-2	-26
COC(=O)Nc1ccc(S(=O)(=O)N2CCCC(C(=O)N3CC(C)OC(C)C3)C2)cc1 (configuration not stated)	7	6	1	16*	-1	13
COCCN(Cc1ccccc1)C(=O)c1cc(-c2ccc(OC)c(OC)c2)nc2ccccc12	3	16	15	6	1	-20
CCN(CC(=O)Nc1ccccc1C(F)(F)F)C(=O)CN1C(=O)NC2(CCCCC2)C1=O	4	-5	27*	0	-4	-26
COc1cc(C)ccc1OCc1cc(C(=O)N2C[C@H]3CC[C@H]2C3)no1	4	-7	-16	1	-3	17
O=C(Nc1nc2ccccc2s1)C1c2ccccc2Oc2ccccc21	-10	17	9	0	-7	-6
CC(C)COc1cccc(C(=O)NC(=S)NCc2cccnc2)c1	4	-2	-9	-1	-8	9
O=C(N/N=C/c1ccccc1)c1ccc(CN2C(=O)c3cccc4cccc2c34)cc1	10	-8	-9	1	43*	18
N#Cc1ccc(OCC(O)CN2CCC(C(O)(c3ccccc3)c3ccccc3)CC2)cc1 (configuration not stated)	-29	32*	-14	10	-11	7
CCN(CC)C(=O)c1cccc(-c2csc(C(O)c3cccc(Cl)c3)n2)c1 (configuration not stated)	-3	3	7	8	2	-5
COc1cccc(NC(=O)CCC2CCN(C(=O)Cc3cccc(F)c3)CC2)c1	-4	5	-4	3	-2	12
O=C(N/N=C/c1ccc(Cl)cc1)c1ccc2nc[nH]c2c1	-14	29*	5	5	0	-4
COC1OC(CO)C(O)C(O)C1O (configuration not stated)	-6	-2	7	0	-1	-12
CC[C@@H](NS(=O)(=O)c1ccc(C)cc1)C(=O)Oc1ccc2c3c(c(=O)oc2c1)CCC3	-10	-1	3	12	-6	-5
Cc1ccccc1OCC(=O)OC1CCN(C)CC1	-18	32*	-9	0	-6	4
CN1/C(=C\C(=O)COC(=O)c2ccccc2O)C(C)(C)c2ccccc21	-7	8	5	17*	-2	5

Screens: PubChem BioAssay, The Scripps Research Institute Molecular Screening Center
